JMJD2A Tudor inh: qHTS Assay for Inhibitors of JMJD2A-Tudor Domain; 390,000 compounds, 4.4% hits; Lysine-specific demethylase 4A (Homo sapiens), O75164; AlphaScreen JMJD2A-Tudor / H3K4me3 peptide binding; Potency, µM (highest dose often 114 µM), inactives show at the highest dose activity change, negative = inhibition, usual class: inhibitors; note: % is set by controls: 0 for no effect and ±100 for the full control effect; nearly all actives have a fitted effect of over 50% in size
Target sequence (O75164 whole entry, looked up, the tested form may be a part): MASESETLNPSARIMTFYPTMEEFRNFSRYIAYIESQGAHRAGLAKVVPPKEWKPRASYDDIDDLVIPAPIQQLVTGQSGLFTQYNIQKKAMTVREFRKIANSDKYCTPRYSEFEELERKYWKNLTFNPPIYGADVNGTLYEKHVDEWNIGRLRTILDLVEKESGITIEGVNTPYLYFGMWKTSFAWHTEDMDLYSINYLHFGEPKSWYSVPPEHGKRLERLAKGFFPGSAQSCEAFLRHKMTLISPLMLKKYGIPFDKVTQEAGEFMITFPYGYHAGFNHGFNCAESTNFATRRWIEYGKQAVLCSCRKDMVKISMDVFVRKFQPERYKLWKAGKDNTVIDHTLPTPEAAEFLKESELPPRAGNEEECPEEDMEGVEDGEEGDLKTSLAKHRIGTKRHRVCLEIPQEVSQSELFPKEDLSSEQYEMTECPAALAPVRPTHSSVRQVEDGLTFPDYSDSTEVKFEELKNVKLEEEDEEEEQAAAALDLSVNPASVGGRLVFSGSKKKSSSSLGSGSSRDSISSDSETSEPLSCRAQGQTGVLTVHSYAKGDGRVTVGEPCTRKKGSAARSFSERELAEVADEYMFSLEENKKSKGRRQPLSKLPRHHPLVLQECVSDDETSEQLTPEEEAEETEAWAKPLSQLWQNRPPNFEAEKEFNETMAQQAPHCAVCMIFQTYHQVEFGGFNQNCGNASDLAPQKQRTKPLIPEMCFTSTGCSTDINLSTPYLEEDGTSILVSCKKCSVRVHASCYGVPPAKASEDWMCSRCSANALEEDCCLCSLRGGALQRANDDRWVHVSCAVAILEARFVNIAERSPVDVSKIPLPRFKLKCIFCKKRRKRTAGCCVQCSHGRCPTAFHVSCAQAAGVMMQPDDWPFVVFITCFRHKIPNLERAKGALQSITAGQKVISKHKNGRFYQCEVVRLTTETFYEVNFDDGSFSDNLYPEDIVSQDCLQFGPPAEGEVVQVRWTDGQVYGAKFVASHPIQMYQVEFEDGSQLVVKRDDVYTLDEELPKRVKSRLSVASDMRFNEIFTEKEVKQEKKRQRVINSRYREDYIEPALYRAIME
Sfp inh: qHTS Assay for Inhibitors of Bacillus subtilis Sfp phosphopantetheinyl transferase (PPTase); Biochemical Sfp PPTase activity, qHTS; Potency, µM, for the others: largest response in the series, negative = inhibition, actives largely listed as inhibitors; 310,000 compounds, 3.5% hits;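 note: the enzyme is Sfp with the accession as filed and its product quenches rhodamine fluorescence; 0% = enzyme reaction without inhibitor and -100% = no enzyme wells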
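With Hepes-Na pH 7.6 buffer containing 10 mM MgCl2, Sfp (15 nM) modified BHQ-2-YbbR (12.5 uM) using rhodamine-CoA (5 uM). Two reads 30 minutes apart at 525/598 nm yielded each well's rate.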
G9a inh: qHTS Assay for Inhibitors of Histone Lysine Methyltransferase G9a. Histone-lysine N-methyltransferase EHMT2 (Homo sapiens), Q96KQ7. G9a H3K9 monomethylation, AlphaScreen, 2 h. Potency, µM (doses to about 102 µM), for inactives: at the top dose activity, negative = inhibition, hits mostly inhibitors. 350,000 compounds, 8.8% hits. AID 504332, 2011; note: % is set by controls: 0 for no effect and ±100 for the full control effect; nearly all actives have a fitted effect of over 75% in size
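AlphaScreen read-out: biotin-H3K9 peptide (500 nM) methylation by 20 nM enzyme with 20 uM SAM, 2 h at room temperature after 15 min compound preincubation; anti-monomethyl H3K9 antibody plus donor/acceptor beads, 10 min dark.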
BAZ2B block: qHTS Assay for Inhibitors of BAZ2B. 360,000 compounds, 4.4% hits. AlphaScreen BAZ2B-H3K14Ac peptide displacement. AID 504333, 2011. Bromodomain adjacent to zinc finger domain protein 2B (Homo sapiens), Q9UIF8. Potency, µM (titrated, usually from 114 µM), for inactives: at the highest dose activity change, negative = inhibition, usual class: inhibitors; note: % is set by controls: 0 for no effect and ±100 for the full control effect; nearly all actives have a fitted effect of over 60% in size
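Compounds, titrated to a top concentration of 110 uM, were incubated 30 min at room temperature with preformed BAZ2B/acetyl-K14 H3 peptide complex (50 nM each). Proximity signal was measured by AlphaScreen after 20 min with beads.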
L3MBTL1 block: qHTS Assay for the Inhibitors of L3MBTL1 | Lethal(3)malignant brain tumor-like protein 1 (Homo sapiens), Q9Y468 | AlphaScreen L3MBTL1–H3K9me1 peptide binding | Potency, µM (titrated, usually from 57.1 µM), without a hit: at the top dose activity, negative = inhibition, actives largely listed as inhibitors | 230,000 compounds, 0.66% hits | AID 485360, 2010; note: % is set by controls: 0 for no effect and ±100 for the full control effect; nearly all actives have a fitted effect of over 60% in size
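L3MBTL1 (50 nM) pre-complexed 30 min with biotinylated H3(1-15)K9me1 peptide (75 nM), then compounds added for 30 min at room temperature; AlphaScreen streptavidin donor/nickel chelate acceptor beads (10 ug/mL final) read after 30 min dark incubation.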
HP1b binding inh: HTS for Inhibitors of HP1-beta Chromodomain Interactions with Methylated Histone Tails; AlphaScreen HP1-beta / biotin-H3K9me3 peptide binding; Potency, µM (doses to about 114 µM), for the others: top-dose activity change, negative = inhibition, usual class: inhibitors; 390,000 compounds, 0.56% hits; Chromobox protein homolog 1 (Homo sapiens), P83916; note: nearly all actives have a fitted effect of over 70% in size
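Compound inhibition of the preformed complex between 50 nM HP1-beta and 50 nM biotinylated H3K9me3 peptide was read by AlphaScreen. Buffer was PBS pH 7.4 with 0.01% Tween-20. Incubations ran 30 min at room temperature, with 10 ug/mL donor/acceptor beads.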
The depositor's hits bear a star; ? = inconclusive; · = not tested or not shown; [ ] = dose if it differs, or a comment. Most compounds without a hit are left out; they make up all but 12% or so of the library. Calls come from the whole dose curve; as a rule, active = well fitted curve in the direction sought with a large enough effect; inconclusive = small, poorly fitted or top-dose-only effect, or another doubt; inactive = no such curve, though single readings can be large; an effect the other way counts as inactive or inconclusive. Potency is the fitted concentration of half-maximal effect.

SMILES | JMJD2A Tudor inh | Sfp inh | G9a inh | BAZ2B block | L3MBTL1 block | HP1b binding inh
C=CCNCCCCOc1ccc(C)cc1[N+](=O)[O-] | 7.9µM* | -13% | 13µM* | 56µM* | 2% | 18µM*
COC(=O)[C@@H]1CC[C@H](C)[C@@H](c2ccc(C)cc2)N1C(=O)c1ccc(/C=N\O[C@@H]2O[C@H](COC(C)=O)[C@H](OC(C)=O)[C@H](OC(C)=O)[C@H]2OC(C)=O)cc1 | · | -15% | · | · | · | ·
Cc1ccccc1C(=O)Nc1ccc2c(C#N)c3nc4ccccc4nc3n2c1 | -32% | 56µM* | 5µM* | 50µM* | ? | -10%
O=C(NCc1ccc2[nH]c3c(c2c1)CCCC3)N1CCOCC1 | · | -18% | ? | -1% | · | ·
COc1ccc(/C=C/C(=O)OCC(=O)NC2CCCC2)cc1 | -4% | · | 15%[12.7 µM] | 3% | -1% | 33%
O=C(CNc1cccc(S(=O)(=O)N2CCOCC2)c1)N1CCc2ccccc21 | -13% | 11% | 40µM* | -20% | -2% | 27%
CC1CCCCC1NC(=O)CCCn1c(=S)[nH]c2ccsc2c1=O (stereo not drawn) | -11% | -1% | 32µM* | -1% | · | 53%
CC(=O)c1c(C)[nH]c(C(=O)COC(=O)c2c(-c3ccccc3)noc2C)c1C | -15% | · | · | · | -6% | 5%
O=C(NNC(=O)c1ccc(S(=O)(=O)N2CCCC2)cc1)c1ccc(Br)cc1 | -3% | · | -31% | 7% | 0% | 25%
COc1ccc(N2CCN(C(=O)CN3CCN(c4nc(-c5ccc(F)cc5)cs4)CC3)CC2)cc1 | 32µM* | 13% | ? | 20µM* | -2% | ?
CCN(CC)c1ccc(/C=N/OCC(=O)N2CCCc3ccccc32)cc1 | ? | -23% | 40µM* | ? | -14% | ?
O=C1C(Cl)=C(NCCc2ccccc2)C(=O)c2ccccc21 | 0.79µM* | · | · | · | · | ?
N#CCCN(C(=O)COC(=O)CNC(=O)C12CC3CC(CC(C3)C1)C2)c1ccccc1 | -14% | · | -3%[0.501 µM] | -4% | 2% | 17%
Brc1cc2c(cc1-c1nc3ccccc3s1)OCO2 | 6% | -24% | 40µM* | 26% | · | -9%
c1cncc(-c2nc(NCc3ccco3)c3ccccc3n2)c1 | -30% | 79µM* | ? | ? | -3% | 32%
CCOc1ccccc1NC(=O)Cn1ncc2c([nH]c3ccccc32)c1=O | -17% | · | 31%[59 µM] | 9% | · | 24%
CN(C)C(CNC(=O)c1ccc(NS(=O)(=O)c2ccc3[nH]c(=O)[nH]c3c2)cc1)c1ccccc1 (stereo not drawn) | -1% | · | ? | -6% | -10% | 19%
O=c1c(O[C@@H]2O[C@H](CO)[C@@H](O)[C@H](O)[C@H]2O)c(-c2ccc(O)c(O)c2)oc2cc(O)cc(O)c12 | · | -10% | 8.9µM* | -28% | · | ·
C#CCOCCOCCOCCNc1nc(N2CCN(C(=O)[C@H](CCC(=O)O)n3cc([C@@H](N)CCCCN)nn3)CC2)nc(N2CCN(C(=O)[C@H](CCCCN)n3cc([C@@H](N)CC(N)=O)nn3)CC2)n1 | 50µM* | · | · | · | -3% | 34%
O=C1C2C3c4ccccc4C(c4ccccc43)C2C(=O)N1Cc1ccccn1 (stereo not drawn) | -8% | 25% | 17%[59 µM] | -19% | · | 32%
N#Cc1c(N)c(C#N)c(-c2ccc(O)cc2)c2c1CCCC2 | -9% | -5% | 0% | -1% | 15% | 38%
Cc1ccnc(Nc2nc(-c3c(C)nc4sccn34)cs2)c1 | ? | ? | ? | 45µM* | · | -34%
O=[N+]([O-])c1ccc(Cl)c(/C=N/N2CCN(Cc3ccccc3)CC2)c1 | 5% | 6% | 40µM* | 10µM* | -15% | 29%
COc1cccc(CN2CCN(Cc3ccco3)CC2)c1 | 7.9µM* | 45µM* | 10µM* | 50µM* | · | ?
Cc1ccsc1/C=N/n1c(-c2ccco2)n[nH]c1=S | 7.1µM* | -14% | 0.79µM* | -21%[57.1 µM] | -3% | -10%
SMILES | JMJD2A Tudor inh | Sfp inh | G9a inh | BAZ2B block | L3MBTL1 block | HP1b binding inh
O=C(Nc1ccc(Cl)cc1Cl)c1n[nH]c(Cn2cncn2)n1 | ? | 5% | 18%[12.7 µM] | 56µM* | -7% | 28%
COc1ccc(C(c2nnnn2Cc2ccccc2)N2CCN(c3nc4ccccc4s3)CC2)cc1OC (stereo not drawn) | 79µM* | ? | 20µM* | -12% | -7% | 3%
COCCn1ccc2c(OCC(=O)Nc3ccccc3F)cccc2c1=O | -11% | · | ? | -8% | · | 13%
CCN(CC)S(=O)(=O)c1ccc(C(=O)NCCSc2c[nH]c3ccccc23)cc1 | -25% | 17% | ? | -34% | -8% | 24%
COc1ccc(C(=O)N2CCN(C(=O)c3ccc(-c4ccccc4)cc3)CC2)cc1OC | -5% | 7% | -40% | -3% | 2% | 19%
Cc1cc(C(F)F)nn1CC(=O)NCc1ccco1 | -16% | 1% | ? | -33% | -2% | 1%
C[C@H](CO)N1C[C@H](C)[C@@H](CN(C)C(=O)NC2CCCCC2)Oc2ccc(NS(=O)(=O)c3ccc(F)cc3)cc2C1=O | -23% | · | · | · | -2% | 50%
C(=C\c1ccccc1)/CN1CCN(C(c2ccccc2)c2ccccc2)CC1 | -22% | 9% | -45% | ? | -5% | 17%
O=C(O)c1ccc2c(ccc3nn(-c4ccc(/C=C/c5ccc(-n6nc7ccc8cc(C(=O)O)ccc8c7n6)cc5[S+](=O)([O-])[O-])c([S+](=O)([O-])[O-])c4)nc32)c1 | 18µM* | · | · | · | · | ?
CCOC(=O)C1=C(C)N=c2s/c(=C\c3cccc(OCC(=O)O)c3)c(=O)n2C1c1ccccc1 (stereo not drawn) | ? | -21% | ? | -38% | -3% | 0%
O=C(O)c1cccc(NC(=S)N/N=C/c2cccc(O)c2)c1 | -17% | -5% | -23% | -23% | 16% | -7%
O=C(OCc1nnc(-c2ccccc2)o1)c1ccc(S(=O)(=O)NCc2ccco2)cc1 | 79µM* | -20% | 9%[12.7 µM] | 79µM* | -29% | ?
Cc1ccc2cccc(OCC(=O)Nc3ccc4c(c3)OCO4)c2n1 | -22% | 4% | -28% | -20% | ? | 2%

Screening results (PubChem BioAssay)
